From ChEMBL document CHEMBL4888484, “Replenishing the malaria drug discovery pipeline: Screening and hit evaluation of the MMV Hit Generation Library 1 (HGL1) against asexual blood stage Plasmodium falciparum ,using a nano luciferase reporter read-out” (2022)
In all, about 4,800 compounds went through this assay and about 420 (8.8%) showed an effect of 50% or more. For the sample, strong results were picked, then their nearest neighbours and some compounds at random.

System: Plasmodium falciparum
Assay: Confirmatory screen in NF54 nanoGlo assay, in single point, at 2uM, 72h
Assay type: functional, Erythrocyte
Details: timepoint 72 hour

Compound	% Inhibition
CCn1c(C)cc(C(=O)O[C@@H](C)C(=O)Nc2ncccn2)c1C	-4%
COc1ccccc1[C@H]1CC(O)=Nc2c1ncn2-c1cc(F)ccc1F	-3%
Clc1ccc(-c2onc3c2CCCC3)cc1	2%
CNc1nc(N2C[C@H](C)[C@@](O)(C3CC3)C2)nc2c1CCC2	-11%
O=c1[nH]c2nccnc2c(=O)n1Cc1ccc(F)cc1	-11%
Cn1c(-c2ccccc2)cn2cc(-c3ccc(F)cc3)nc12	1%
CC(C)N1CCN(C(=O)CN2N=C(c3nc(-c4ccccc4)no3)CCC2=O)CC1	5%
CN(CC(=O)N(C)C1CCC(c2ccccc2)CC1)c1cnccn1 (configuration not stated)	-8%
Cc1ccc(CNCCC2=CCCCC2)cc1	-2%
O=C1C[C@@H](C(=O)N2CCC3(CCCCC3)C2)CCN1	-3%
COc1cccc(CC(=O)N2CCc3nc(N4CCC(C)CC4)nc(Oc4ccccc4OC)c3C2)c1	45%
COc1ccccc1Cn1cnc2c1c(=O)n(C1CCCCC1)c(=O)n2-c1ccccc1Cl	83%
CCn1nc(C)c(CN(C)C(=O)c2nn3cccnc3c2Cl)c1C	-2%
CCc1cc(C(=O)N2CCC3(CC2)C[C@H](c2ccccc2)C(=O)N3C)no1	-8%
COc1cccc(C(=O)Nc2noc(-c3cccc(OC)c3)c2-c2ccc(Cl)cc2)c1	-11%
CCN(CC)[C@H](CNC(=O)C1=NN(C)C(=O)CC1)Cc1ccccc1	2%
Cc1ncc(CN(C)[C@@H](C)C(=O)Nc2ccc3c(c2)OC2(CCCCC2)O3)s1	-4%
COC1CCCC1NC(=O)Nc1ncc(Br)cc1C (configuration not stated)	74%
CC(C)NC(=O)c1ccc(CN2C(=O)COc3ccc(C(=O)COc4ccc(F)c(F)c4)cc32)o1	4%
CC1(C)CC(=O)C2(Cc3ccccc3N3CCN(Cc4ccccc4)C[C@H]32)C(=O)C1	8%
CCS(=O)(=O)Nc1ccc(S(=O)(=O)NC[C@@H](c2ccccc2OC)N2CCCCC2)c(C)c1	-1%
CC1=C(C(=O)Nc2cccc(Cl)c2)[C@H](c2csnn2)NC(=O)N1	-20%
CCOc1cc(=O)c(C(=O)N2CCC(C(N)=O)CC2)nn1-c1ccc(F)cc1	-6%

Compound	% Inhibition
Cn1ccnc1[C@@H](NC(=O)c1ccnn1C(F)F)C(C)(C)CO	-2%
Cc1ccc(CC(=O)N2C[C@H](c3ccccc3)C(c3ccc(Cl)cc3)=N2)cc1	6%
Cc1nc2cc(F)ccc2cc1C(=O)N1CCN(S(=O)(=O)c2ccc(Br)cc2)CC1	0%
Fc1ccc(-c2csc(N3CCC[C@H](c4cn[nH]c4)C3)n2)cc1	-1%
Cc1noc(C)c1CS(=O)(=O)CCC(=O)NC1CCCCC1	-11%
Oc1ccc2cc(CN3CCC[C@H](CN4CCCC4)C3)ccc2c1	17%
Cc1ccc(-c2nc3ncccn3c2Nc2ccc3c(c2)OCCO3)o1	-8%
COc1cccc(S(=O)(=O)N2CCC(OCCOCc3ccccc3)CC2)c1	-3%
Cc1nn(-c2nc3ccccc3[nH]2)c(O)c1Cc1ccccc1	2%
Cc1nn(C)cc1S(=O)(=O)N1CCC[C@@H]1CCc1ccccn1	-12%
CCOc1cc(N2CCOCC2)c(OCC)cc1NC(=O)c1ccc(C)c(NC(=O)c2ccco2)c1	22%
O=C(CCn1ncc2c(Cl)cccc21)NCC1CCCC1	-9%
CC(C)(C)c1ccnc(N[C@H]2CO[C@H]3[C@@H]2OC[C@@H]3NC(=O)NCc2ccccc2)n1	18%
C[C@@H](CC(=O)Nc1cncnc1-n1cccn1)c1ccccc1	-3%
COc1cc(OC)cc(C(=O)Nc2ccc3nc(N4CCC(C)CC4)cc(C)c3c2)c1	47%
COC(=O)c1ncn2c1C(=O)N(Cc1ccccc1OC)[C@](C)(C(=O)NC1CCCCC1)C2	0%
Cc1ccc(C(=O)N(Cc2cccc(F)c2)c2ccc(CC(=O)N[C@@H](C)c3ccccc3)cc2)cc1	81%
C=CCN1C(=O)OC(C)(CCC=C(C)C)C1(C)O (configuration not stated)	9%
COc1ccc(F)cc1S(=O)(=O)N1CCc2noc(N)c2C1	68%
O=C(Nc1cnc2ccccc2c1)c1ccccc1C(=O)c1ccc(F)cc1	96%
CC(C(=O)Nc1ncccn1)N1CCCC1Cn1cccn1 (configuration not stated)	-4%
O=C(NCC1CCCCC1O)c1cnn2ccncc12 (configuration not stated)	-12%
Nc1c(-c2ccccc2)nsc1C(=O)NCc1ccc(F)cc1	-2%

Compound	% Inhibition
COc1ccc(CNC(=O)c2cc(C(=O)c3ccc(F)cc3)c[nH]2)cc1	-11%
CN(Cc1nccn1C)C(=O)c1cc2ccccc2[nH]1	5%
COc1cc2c(cc1OC)CN(c1noc(-c3ccccc3)n1)CC2	-5%
Cc1cc(NCCc2nccn2C)ncn1	-15%
CC(C)(C)CCN1CCN(S(=O)(=O)C[C@H]2CCCS(=O)(=O)C2)CC1	-3%
COc1ccc(C(=O)N(C(=O)c2ccc(OC)cc2)c2c3c(nc4ccccc24)CCCC3)cc1	72%
Cc1noc([C@H](C)S(=O)(=O)Cc2cc(C)on2)n1	0%
COC(=O)c1cccc(C#Cc2cccc(NC(=O)c3cnc(C)cn3)c2)c1	-19%
CS(=O)(=O)N1CCC[C@H](Cn2nnnc2C=Cc2ccccc2)C1	8%
CNC(=O)COc1c(Cl)ccc(Cl)c1Br	0%
OCCNCc1ccc(Cl)cc1Cl	0%
O=S(=O)(c1ccccc1Br)N1CC[C@H]1c1ccccc1	-6%
O=C(N[C@@H]1CN(Cc2ccccn2)CCC[C@H]1O)c1ccc(OCc2ccccc2)cc1	30%
CN(Cc1cc(C(F)(F)F)ccc1Cl)[C@H]1CCc2nn(C)c(=O)n2CC1	-8%
c1ccc(N2CCN(C3CCN(Cc4ccncc4)CC3)CC2)cc1	-6%
Cn1cccc1C(=O)N1CCCN(S(C)(=O)=O)[C@H]2CCC[C@H]2C(=O)NCC1	0%
CCn1cc(Cl)c(C(=O)N2CCN(C(=O)c3ccco3)CC2)n1	-11%
CCOc1cc(C)ccc1S(=O)(=O)NC(C)C	-3%
CC[C@H]1Cn2c(C(=O)NCc3cccs3)cc3c(Cl)ccc(c32)O1	-4%
Cc1cccc(C)c1NC(=O)C1CCN(S(=O)(=O)c2c(C)nn(-c3ccccc3)c2C)CC1	-6%
OCCNCc1c(Cl)cccc1Cl	-1%
